From PubChem BioAssay (NCI)
This is part of a sample that, as a whole, favours compounds with a hit. Of some 83,000 tested, about 20% had one in any assay.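 Treatment: one concentration, 48 hours, 96-well format. Scoring: percent growth, with anything below 10 considered active.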 Values without a mark were called inactive. Calls of active or inactive are those of the source.

Experiments:
Test in all cases: NCI-60 one-dose screen, 48 h (100 = growth as untreated, 0 = no growth, -100 = all killed)
Details in all cases: 10 µM unless noted
T-47D breast = system: T-47D breast
BT-549 breast = system: BT-549 breast
MDA-MB-435 melanoma = system: MDA-MB-435 melanoma
SW-620 colon = system: SW-620 colon
MCF7 breast = system: MCF7 breast
HCT-116 colon = system: HCT-116 colon
HCC-2998 colon = system: HCC-2998 colon
KM12 colon = system: KM12 colon

| SMILES | growth (T-47D breast) | growth (BT-549 breast) | growth (MDA-MB-435 melanoma) | growth (SW-620 colon) | growth (MCF7 breast) | growth (HCT-116 colon) | growth (HCC-2998 colon) | growth (KM12 colon) |
| --- | --- | --- | --- | --- | --- | --- | --- | --- |
| COC(=O)/C=C1/SC(=Nc2ccc(F)cc2)N(CCc2c[nH]c3ccc(O)cc23)C1=O | 23.7% | 8.93% (active) | 25.4% | 53.7% | 17% | 23.1% | 45.9% | 38.3% |
| Brc1ccc(Nc2nc(Nc3cnc4ccccc4c3)c3[nH]cnc3n2)cc1 | 52.8% | 48.6% | 96.3% | 91.9% | 58% | 55% | 103% | 88.8% |
| ClC(Cl)c1nc(-c2ccccc2)n2nc(-c3ccccc3)cc2n1 | 28.5% | 77.2% | 12% | -35.3% (active) | 3.37% (active) | 4.82% (active) | -82.1% (active) | -32% (active) |
| O=c1oc2c(cnc3ccccc32)cc1-c1cccc(Cl)c1 | 107% | 115% | 97% | 106% | 99.2% | 105% | 109% | 110% |
| O=C1C=CC2(O)OC/C(=C\c3ccccc3)C(O)=C2C1=O (stereo not drawn) | -19.8% (active) | -1.66% (active) | 15.8% | 5.52% (active) | 23.4% | -9.7% (active) | 80.6% | -16.9% (active) |
| CC(C)(C)c1ccc(C(=O)N/N=C/c2ccc(O)cc2O)cc1 | 33.1% | 32% | 34.3% | 30% | 8.44% (active) | 23.4% | 19.4% | 12.5% |
| CC1(C)CC[C@]23CC[C@]4(C)[C@H](CC[C@@H]5[C@@]6(C)C/C(=C/O)C(=O)C(C)(C)[C@@H]6CC[C@]54C)[C@H]2[C@H]1OC3 | 114% | 111% | 97.7% | 103% | 85.7% | 105% | 110% | 114% |
| CN(C)c1ccc(C(=S)c2ccc(N(C)C)cc2)cc1 | 74.2% | 83.5% | -13.2% (active) | 43.9% | 46.4% | 57.8% | 70.6% | 47.2% |
| CCCOC(=O)Nc1nc2ccc(SCC)cc2s1 | 84.8% | 85.5% | 3.85% (active) | 52.5% | 43.7% | 62.8% | 79.7% | 58.6% |
| N#Cc1ccc(/C=C/c2cn(-c3ccccc3)nc2-c2cccc([N+](=O)[O-])c2)cc1 | 75% | 40.5% | 61.2% | 57.1% | 58.7% | 30.1% | 82% | 65.7% |
| N#C/C(=C\c1ccc(-c2cccc(Cl)c2)o1)C(=O)Nc1ncc(Cc2ccc(Cl)cc2)s1 | 20.7% | 72.9% | 56.5% | 62.5% | 54.4% | 41.9% | 94.3% | 48.6% |
| OC1(c2ccccc2)c2ccccc2N(c2ccccc2)c2ccc(Cl)cc21 (stereo not drawn) | -85.1% (active) | -78.7% (active) | -81.5% (active) | -85.7% (active) | -88% (active) | -85.9% (active) | -90.1% (active) | -87.6% (active) |
| C=CC(CC(c1ccccc1)(c1ccccc1)c1ccccc1)N(CC)CC (stereo not drawn) | 59.3% | 64.4% | 79.2% | 55.4% | 73% | 43.9% | 69% | 58.8% |
| CCN(CC)C(=O)C1=C(C)NC(=O)NC1c1ccc2c(c1)OCO2 (stereo not drawn) | 104% | 111% | 108% | 105% | 97.4% | 110% | 114% | 112% |
| COc1ccc(/C=C(\C(=O)NCc2cccnc2)S(=O)(=O)c2ccccc2)cc1OC | 12.1% | 35.5% | -8.51% (active) | 11.9% | 12.9% | 15% | 96.6% | 52.8% |
| CN1C(=O)/C(=C/c2ccc(C(=O)Nc3ncc(Cc4cccc(C(F)(F)F)c4)s3)cc2)SC1=S | 30% | 47.3% | -27.2% (active) | 38.2% | 30.4% | 43.7% | 49.6% | 28% |
